Entries with a potency or affinity are not part of this list. Active and inactive are the calls of the source.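 Rule for the calls: active = toxic compound whose fitted half-effect dose of signal loss is at most twice its top tested dose; inconclusive = flat fit losing 30 to 70% signal, or poor fit; inactive = the rest.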

The nature of this assay: HeLa cell viability loss – plate reader, dry powder, cytotoxicity control, dose response (AID 651946). As to conditions: ATP luminescence (CellTiter-Glo), 48 h; series mostly up to 26 µM; activity change, negative = cytotoxicity: at the top concentration. (In general: Cellular ATP, detected with luciferase, serves as a proxy for viable cell number.)
In the case of `Cc1ccc(CSc2nnc(-c3ccccc3)o2)cc1`, the “activity change, negative = cytotoxicity” value is 9.57% (inactive).
Same read-out and setting: under `c1ccc(CSc2nnc(C3CCCCC3)o2)cc1` stands 8.12% (inactive); under `O=S(Cc1cn(Cc2ccc(F)cc2)nn1)c1nnc(-c2ccc(Cl)cc2)o1` (configuration not stated), -84.4% (inactive).
Still for that read-out and setting: in the case of `Fc1cccc(-c2nnc(SCc3ccccc3)o2)c1` it was 4.36% (inactive).
On the same count and under the same terms, in the case of `c1ccc(-n2cc(CSc3nnc(C4CCC4)o3)nn2)cc1` it was -13.6% (inactive); in that of `Cc1cccc(CSc2nnc(-c3ccccc3)o2)c1`, -5.41% (inactive).
For the compound `c1ccc(CSc2nnc(-c3cccnc3)o2)nc1`, the “activity change, negative = cytotoxicity” value is 16.6% (inactive).
The same measure, in the same setting: under `Fc1cccc(CSc2nnc(-c3ccccc3)o2)c1` stands -0.479% (inactive).
Take `c1ccc(CSc2nnc(-c3ccco3)o2)cc1`: the “activity change, negative = cytotoxicity” value is 9.18% (inactive).
On the same count and under the same terms, in the case of `COc1cccc(-c2nnc(SCc3ccccc3)o2)c1` it was -3.27% (inactive); in that of `FC(F)(F)Oc1cccc(-c2nnc(SCc3ccccc3)o2)c1`, 2.45% (inactive).
Consider `O=C(Cc1ccccc1)c1nnc(-c2ccccc2)o1`, for which the “activity change, negative = cytotoxicity” value is -7.49% (inactive).
Same read-out and setting: under `CS(=O)(=O)c1ccc(-c2nnc(SCc3ccccc3)o2)cc1` stands -16.9% (inactive).
Still for that read-out and setting: in the case of `Cc1ccccc1-c1nnc(SCc2ccccc2)o1` it was 5.07% (inactive); in that of `N#Cc1ccccc1CSc1nnc(-c2ccccc2)o1`, 2.07% (inactive); in that of `Fc1ccccc1CSc1nnc(-c2ccccc2)o1`, 0.588% (inactive).
Same read-out and setting: under `N#Cc1ccc(CSc2nnc(-c3ccccc3)o2)cc1` stands -5.77% (inactive).
For `Fc1ccc(CSc2nnc(-c3ccccc3)o2)cc1`, the call was inactive.
As to `FC1(F)CN(CCSc2nnc(-c3ccccc3)o2)C1`, the “activity change, negative = cytotoxicity” value was 0.959% (inactive).
The same measure, in the same setting: under `c1ccc(CSc2nnc(-c3ccncc3)o2)cc1` stands 7.89% (inactive).
Same read-out and setting: under `c1ccc(Cn2cc(CSc3nnc(C4CCC4)o3)nn2)cc1` stands 3.8% (inactive).
Same read-out and setting: in the case of `COc1ccc(-c2nnc(SCc3ccccc3)o2)cc1` it was -3.91% (inactive); in that of `Cc1nnc(SCc2ccccc2)o1`, -5.66% (inactive); in that of `N#Cc1ccc(-c2nnc(SCc3ccccc3)o2)cc1`, -16.1% (inactive).
With `FC(F)(F)c1ccc(-c2nnc(SCc3ccccc3)o2)cc1`, the “activity change, negative = cytotoxicity” value is 0.304% (inactive).
Same read-out and setting: in the case of `c1ccc(CSc2nnc(Cc3ccccc3)o2)cc1` it was 10.3% (inactive); in that of `[O-][n+]1ccccc1CSc1nnc(-c2ccccc2)o1`, 5.5% (inactive).
The same measure, in the same setting: under `c1ccc(Cn2cc(CSc3nnc(-c4ccccc4)o3)nn2)cc1` stands -5.77% (inactive); under `Cc1cccc(-c2nnc(SCc3ccccc3)o2)c1`, 3.41% (inactive).
As for `c1ccc(-c2nnc(SCc3cccnc3)o2)cc1`, the “activity change, negative = cytotoxicity” value is 11.6% (inactive).
Same read-out and setting: under `COCCSc1nnc(-c2ccccc2)o1` stands 6.23% (inactive); under `c1ccc(-c2nnc(SCCN3CCOCC3)o2)cc1`, -3.35% (inactive); under `c1ccc(CSc2nnc(-c3ccncc3)o2)nc1`, 8.34% (inactive).
The same measure, in the same setting: under `CS(=O)(=O)c1ccccc1-c1nnc(SCc2ccccc2)o1` stands -4.85% (inactive); under `c1ccc(CCc2nnc(-c3ccccc3)o2)cc1`, 13% [at 12 µM] (inactive).
As for `Clc1ccccc1-c1nnc(SCc2ccccc2)o1`, the “activity change, negative = cytotoxicity” value is -12.7% (inactive).
Still for that read-out and setting: under `Fc1ccc(-c2nnc(SCc3cn(Cc4ccccc4)nn3)o2)cc1` stands 3.95% (inactive).

Values taken from PubChem BioAssay AID651946 (Broad Institute, 2012).
